About 7,900 targets were measured; listed, in parts, are those with a hit and a random draw of the rest. About 0.6% of all pairs of compound and target were hits. Unmarked numbers belong to inactive results.
Tests used:
Test in all cases: log2 fold change, soluble protein after heating vs DMSO (PISA); higher = thermal stabilisation; K562 cells, 10 uM, 30 min; active = over 0.2 and 3.5 SD of the protein, either way, in both replicates (recomputed)
[1] = compound: CC1=C(C=C(C=C1)NC(=O)C2=CC(=CC=C2)C(C)(C)C#N)NC3=CC4=C(C=C3)N=CN(C4=O)C
Method in brief: (§1)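 Values are thermal stability changes relative to control samples and are taken from duplicates. They are stated as log2 fold changes. Before quantification by TMTpro 16plex LC-MS/MS with equalised channel sums, K562 cells at 2×10^6 cells/mL were treated with 10 μM compound for 30 min, heated in aliquots for 3 min across 48°C-58°C, pooled, extracted in PBS with 0.5% NP-40 at 4°C, and centrifuged at 21,000xg for 90 min to give the soluble supernatant.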

[2] = compound: CC1=C(C=C(C=C1)NC(=O)C2=CC(=CC=C2)N(C)C)NC(=O)C3=CC=C(C=C3)O
Method in brief: as §1

[3] = compound: CC1=CC=C(C=C1)SC2=C3C=C(SC3=CN=C2)C(=O)N
Method in brief: as §1

[4] = compound: CC1=NC(=CC=C1)C2=C(N=C(N2)C(C)(C)C)C3=CC4=NC=CN=C4C=C3
Method in brief: as §1

vemurafenib = compound: CCCS(=O)(=O)Nc1ccc(F)c(C(=O)c2c[nH]c3ncc(-c4ccc(Cl)cc4)cc23)c1F [vemurafenib]
Method in brief: as §1

[5] = compound: CCCS(=O)(=O)Nc1ccc(F)c(C(=O)c2c[nH]c3ncc(Cl)cc23)c1F
Method in brief: as §1

givinostat = compound: CCN(CC)Cc1ccc2cc(COC(=O)Nc3ccc(C(=O)NO)cc3)ccc2c1 [givinostat]
Method in brief: as §1

barasertib = compound: CCN(CCCOc1ccc2c(Nc3cc(CC(=O)Nc4cccc(F)c4)[nH]n3)ncnc2c1)CCOP(=O)(O)O [barasertib]
Method in brief: as §1

volasertib = compound: CC[C@@H]1C(=O)N(C)c2cnc(Nc3ccc(C(=O)N[C@H]4CC[C@H](N5CCN(CC6CC6)CC5)CC4)cc3OC)nc2N1C(C)C [volasertib]
Method in brief: as §1

[6] = compound: CCn1c(C(=O)N(C2CC2)C2CC2)cc2c3c(ncn3C)c(Nc3cc(C)n(C)n3)nc21
Method in brief: as §1

[7] = compound: CCn1cc(-c2ccnc3[nH]c(-c4cccc(CN(C)C)c4)cc23)c(-c2ccc(NC(=O)N(C)C)cc2)n1
Method in brief: as §1

[8] = compound: CN(C)CC(=O)Nc1ccc2[nH]c(=O)c3ccccc3c2c1
Method in brief: as §1

rosiglitazone = compound: CN(CCOC1=CC=C(C=C1)C[C@H]2C(=O)NC(=O)S2)C3=CC=CC=N3 (racemic) [rosiglitazone]
Method in brief: as §1

[9] = compound: CN1C2=C(C3=C1C(=O)N(N=C3)CC4=CC(=CC=C4)N)SC(=C2)S(=O)C
Method in brief: as §1

[10] = compound: CN1CCC(CNc2ccc3ncc(-c4cccc(OC(F)(F)F)c4)n3n2)CC1
Method in brief: as §1

Nexturastat A = compound: CCCCN(Cc1ccc(C(=O)NO)cc1)C(=O)Nc1ccccc1 [Nexturastat A]
Method in brief: as §1

epoxomicin = compound: CC[C@H](C)[C@@H](C(=O)N[C@@H]([C@@H](C)O)C(=O)N[C@@H](CC(C)C)C(=O)[C@]1(CO1)C)NC(=O)[C@H]([C@@H](C)CC)N(C)C(=O)C [epoxomicin]
Method in brief: as §1

[11] = compound: CCCc1cc(C)[nH]c(=O)c1CNC(=O)c1cc(-c2ccnc(N3CCN(C)CC3)c2)cc2c1cnn2C(C)C
Method in brief: as §1

[12] = compound: CC[C@@H]1C(=O)N(C)c2cnc(Nc3ccc(C(=O)NC4CCN(C)CC4)cc3OC)nc2N1C1CCCC1
Method in brief: as §1

[13] = compound: CC[C@H](C)N1C=C(C2=C(C=C(C=C21)C3=CN=C(C=C3)N4CCNCC4)C(=O)NCC5=C(C=C(NC5=O)C)C)C
Method in brief: as §1

Chain of UniProt Q8WUD6 (Q8WUD6 whole entry, looked up): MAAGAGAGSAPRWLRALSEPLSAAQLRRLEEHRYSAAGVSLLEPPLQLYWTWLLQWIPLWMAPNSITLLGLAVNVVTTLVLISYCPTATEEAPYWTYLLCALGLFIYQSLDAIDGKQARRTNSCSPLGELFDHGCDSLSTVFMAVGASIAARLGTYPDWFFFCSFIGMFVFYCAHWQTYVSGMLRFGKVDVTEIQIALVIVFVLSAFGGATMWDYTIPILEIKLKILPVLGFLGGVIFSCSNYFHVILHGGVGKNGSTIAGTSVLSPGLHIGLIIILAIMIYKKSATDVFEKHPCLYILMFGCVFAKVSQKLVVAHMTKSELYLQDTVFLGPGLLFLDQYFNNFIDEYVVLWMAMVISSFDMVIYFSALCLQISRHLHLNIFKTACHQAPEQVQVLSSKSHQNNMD
Chain of UniProt P46527 (P46527 whole entry, looked up): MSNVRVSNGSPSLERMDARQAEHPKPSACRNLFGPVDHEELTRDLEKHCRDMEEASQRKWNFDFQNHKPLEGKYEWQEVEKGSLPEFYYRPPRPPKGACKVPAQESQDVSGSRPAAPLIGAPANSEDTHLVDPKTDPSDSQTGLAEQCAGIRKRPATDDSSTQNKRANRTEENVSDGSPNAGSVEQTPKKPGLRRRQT
Chain of UniProt Q9UNS2 (Q9UNS2 whole entry, looked up): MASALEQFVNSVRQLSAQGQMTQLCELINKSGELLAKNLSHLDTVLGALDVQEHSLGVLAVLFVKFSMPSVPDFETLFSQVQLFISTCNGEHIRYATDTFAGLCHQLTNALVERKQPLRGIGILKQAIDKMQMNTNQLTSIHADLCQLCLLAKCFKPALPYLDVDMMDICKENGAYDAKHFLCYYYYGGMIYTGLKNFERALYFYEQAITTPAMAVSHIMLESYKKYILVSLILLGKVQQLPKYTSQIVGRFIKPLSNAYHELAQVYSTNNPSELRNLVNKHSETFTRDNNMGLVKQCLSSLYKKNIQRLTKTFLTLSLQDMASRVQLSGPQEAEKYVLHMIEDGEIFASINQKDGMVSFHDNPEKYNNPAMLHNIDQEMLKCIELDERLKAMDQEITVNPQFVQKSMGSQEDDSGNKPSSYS
Chain of UniProt Q69YH5 (Q69YH5 whole entry, looked up): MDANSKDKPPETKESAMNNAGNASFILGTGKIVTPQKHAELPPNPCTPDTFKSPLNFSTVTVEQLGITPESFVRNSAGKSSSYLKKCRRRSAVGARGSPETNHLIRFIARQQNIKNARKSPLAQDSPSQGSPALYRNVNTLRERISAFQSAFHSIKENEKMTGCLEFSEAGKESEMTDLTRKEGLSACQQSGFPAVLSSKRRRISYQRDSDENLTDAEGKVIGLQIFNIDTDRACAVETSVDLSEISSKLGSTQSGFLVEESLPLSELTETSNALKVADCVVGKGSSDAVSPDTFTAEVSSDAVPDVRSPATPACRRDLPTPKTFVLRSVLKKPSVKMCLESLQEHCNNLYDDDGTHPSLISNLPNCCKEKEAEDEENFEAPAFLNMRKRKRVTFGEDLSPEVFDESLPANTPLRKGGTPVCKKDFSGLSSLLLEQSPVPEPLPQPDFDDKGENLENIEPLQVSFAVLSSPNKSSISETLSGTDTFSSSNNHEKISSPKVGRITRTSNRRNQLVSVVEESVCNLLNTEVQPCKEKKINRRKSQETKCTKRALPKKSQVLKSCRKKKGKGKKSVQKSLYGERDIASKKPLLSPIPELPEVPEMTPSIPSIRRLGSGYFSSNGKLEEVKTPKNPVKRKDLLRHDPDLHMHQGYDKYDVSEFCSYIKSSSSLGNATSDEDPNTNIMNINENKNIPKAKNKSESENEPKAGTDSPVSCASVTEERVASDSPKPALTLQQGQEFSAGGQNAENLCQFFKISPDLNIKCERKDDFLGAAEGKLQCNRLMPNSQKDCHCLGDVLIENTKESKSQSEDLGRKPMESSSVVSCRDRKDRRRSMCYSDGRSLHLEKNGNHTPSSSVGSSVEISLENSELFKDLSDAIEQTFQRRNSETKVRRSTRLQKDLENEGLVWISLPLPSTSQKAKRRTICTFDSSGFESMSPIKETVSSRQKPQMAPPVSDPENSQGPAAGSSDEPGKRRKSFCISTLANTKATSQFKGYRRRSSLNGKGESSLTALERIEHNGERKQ
Chain of UniProt Q96MX0 (Q96MX0 whole entry, looked up): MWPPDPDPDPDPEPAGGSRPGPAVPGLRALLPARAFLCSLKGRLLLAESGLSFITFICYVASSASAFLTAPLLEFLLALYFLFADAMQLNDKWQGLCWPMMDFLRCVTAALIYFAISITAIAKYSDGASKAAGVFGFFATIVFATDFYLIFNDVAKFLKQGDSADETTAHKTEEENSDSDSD
Chain of UniProt Q6UUV9 (Q6UUV9 whole entry, looked up): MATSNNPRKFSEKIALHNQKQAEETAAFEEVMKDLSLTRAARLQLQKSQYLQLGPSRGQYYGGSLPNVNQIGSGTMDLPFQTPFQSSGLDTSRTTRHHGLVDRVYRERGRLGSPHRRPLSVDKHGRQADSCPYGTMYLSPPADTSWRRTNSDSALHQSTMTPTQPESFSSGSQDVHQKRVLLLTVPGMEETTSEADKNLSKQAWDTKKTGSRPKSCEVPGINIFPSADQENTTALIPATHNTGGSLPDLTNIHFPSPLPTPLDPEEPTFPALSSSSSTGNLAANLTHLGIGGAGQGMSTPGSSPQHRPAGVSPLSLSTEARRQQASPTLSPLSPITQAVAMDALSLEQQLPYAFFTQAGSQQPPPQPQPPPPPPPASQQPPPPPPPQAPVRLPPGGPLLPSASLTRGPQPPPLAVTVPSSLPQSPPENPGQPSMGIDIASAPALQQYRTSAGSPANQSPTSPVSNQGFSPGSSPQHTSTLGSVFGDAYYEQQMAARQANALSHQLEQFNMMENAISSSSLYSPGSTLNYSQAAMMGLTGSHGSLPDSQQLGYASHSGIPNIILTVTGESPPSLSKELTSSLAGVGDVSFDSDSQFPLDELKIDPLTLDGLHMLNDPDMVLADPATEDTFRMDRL
Chain of UniProt P55211 (P55211 whole entry, looked up): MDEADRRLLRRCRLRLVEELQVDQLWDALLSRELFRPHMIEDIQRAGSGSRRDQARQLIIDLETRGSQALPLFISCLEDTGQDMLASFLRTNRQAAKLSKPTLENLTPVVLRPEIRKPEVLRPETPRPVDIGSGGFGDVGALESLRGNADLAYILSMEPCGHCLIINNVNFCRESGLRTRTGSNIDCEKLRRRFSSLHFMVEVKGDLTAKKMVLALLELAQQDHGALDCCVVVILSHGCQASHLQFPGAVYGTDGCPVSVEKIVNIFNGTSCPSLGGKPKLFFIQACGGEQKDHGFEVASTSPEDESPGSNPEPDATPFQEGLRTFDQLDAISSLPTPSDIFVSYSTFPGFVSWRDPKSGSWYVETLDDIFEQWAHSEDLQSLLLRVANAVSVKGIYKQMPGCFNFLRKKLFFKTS
Chain of UniProt P24311 (P24311 whole entry, looked up): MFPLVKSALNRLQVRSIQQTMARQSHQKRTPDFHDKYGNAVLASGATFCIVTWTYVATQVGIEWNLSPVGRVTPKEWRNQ

Row | Target | log2 fold change [1] | log2 fold change [2] | log2 fold change [3] | log2 fold change [4] | log2 fold change (vemurafenib) | log2 fold change [5] | log2 fold change (givinostat) | log2 fold change (barasertib) | log2 fold change (volasertib) | log2 fold change [6] | log2 fold change [7] | log2 fold change [8] | log2 fold change (rosiglitazone) | log2 fold change [9] | log2 fold change [10] | log2 fold change (Nexturastat A) | log2 fold change (epoxomicin) | log2 fold change [11] | log2 fold change [12] | log2 fold change [13]
1 | CENPE (UniProt Q02224) | -0.018 | 0.063 | 0.022 | -0.096 | 0.047 | -0.108 | 0.285 | -0.1 | 0.137 | -0.079 | -0.039 | -0.061 | 0.03 | -0.255 | 0.192 |  |  |  |  | 
2 | CRTC1 isoform 2 (UniProt Q6UUV9) | -0.001 | 0.195 | -0.086 | 0.073 | -0.035 | 0.051 | 0.158 | 0.015 | 0.211 | -0.164 | 0.034 | -0.069 | 0.065 | -0.153 | 0.101 | 0.24 | -0.062 |  |  | 
3 | CDCA2 (UniProt Q69YH5) | -0.134 | 0.033 | -0.047 | -0.299 | -0.009 | -0.043 | 0.382 |  | 0.275 | 0.015 | 0.152 | -0.038 |  |  | 0.205 | 0.638 (active) | -0.025 | -0.027 | 0.193 | -0.131
4 | CASP9 (UniProt P55211) | 0.103 | -0.091 | 0.032 | 0.021 | 0.107 | 0.111 |  |  | -0.629 (active) |  | 0.035 | 0.048 |  | 0.001 | -0.188 | 0.045 | 0.054 |  | -0.083 | 0.008
5 | CHPT1 (UniProt Q8WUD6) | 0.088 | 0.055 | 0.132 |  |  | 0.051 |  |  | -0.228 |  | -0.042 |  |  | 0.047 | -0.79 (active) | 0.114 | -0.176 | 0.047 | -0.324 | 0.119
6 | CDKN1B (UniProt P46527) | -0.016 | -0.009 | -0.026 | 0 | -0.176 | -0.048 | 0.051 | -0.063 | 0.028 | -0.034 | 0.036 | 0.025 | 0.067 | 0.06 | 0.073 | 0.148 | 0.393 | 0.057 |  | -0.083
7 | CMTM3 (UniProt Q96MX0) | 0.052 |  | 0.117 | -0.027 | 0 | 0.001 | -0.016 | 0.098 | -0.088 | -0.009 | 0.057 | 0.02 | -0.324 (active) | 0.048 | -0.122 | -0.119 | 0.075 | -0.024 | 0.066 | -0.061
8 | COPS3 isoform 2 (UniProt Q9UNS2) | -0.154 | 0.03 | 0.066 | -0.128 | -0.303 | -0.14 |  | 0.065 | 0.031 |  | -0.075 | -0.165 | -0.046 |  | -0.124 | -0.113 | 0.059 | -0.162 | 0.079 | 0.001
9 | COX7B (UniProt P24311) | 0.048 |  | 0.045 | 0.094 | -0.148 | 0.136 | -0.013 | -0.025 | 0.024 | 0.065 | -0.035 | 0.04 | -0.033 | 0.015 | 0.323 (active) | -0.056 | 0.023 | -0.188 | -0.011 | -0.052
